Measured potencies and affinities stand elsewhere.
Target: NAD-dependent protein deacylase sirtuin-5, mitochondrial (Homo sapiens) (UniProt Q9NXA8)
Test: blockers of sirtuin-5 peptide desuccinylation – biochemical, fluorescence imaging, cherry-pick, set 6, dose response (AID 720597);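 note: lower AMC signal can also come from blocking the trypsin step; 0% = median of neutral control wells and -100% = median of positive control wells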
Details: Purified SirT5, succinyl-peptide-AMC/trypsin fluorescence; series mostly up to 15 µM; activity change, negative = inhibition: at the top concentration;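 active = fitted half-maximal dose no more than twice the top valid tested dose, for compounds that lower signal; inconclusive = fit invalid, or curve flat with activity between -70 and -30; inactive = potency past limit, curve flat within ±30, or signal increasing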

Chain of NAD-dependent protein deacylase sirtuin-5, mitochondrial (Homo sapiens) (Q9NXA8 whole entry, looked up): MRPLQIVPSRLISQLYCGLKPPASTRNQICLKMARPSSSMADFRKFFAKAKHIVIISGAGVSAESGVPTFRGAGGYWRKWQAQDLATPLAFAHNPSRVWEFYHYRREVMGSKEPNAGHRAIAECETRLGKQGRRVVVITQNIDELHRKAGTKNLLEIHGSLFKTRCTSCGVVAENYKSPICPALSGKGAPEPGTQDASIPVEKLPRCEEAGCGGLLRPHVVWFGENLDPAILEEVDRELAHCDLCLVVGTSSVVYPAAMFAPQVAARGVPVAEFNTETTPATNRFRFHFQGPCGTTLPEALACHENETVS

Activity change, negative = inhibition, inactive:
C[C@@H]1CN([C@@H](C)CO)C(=O)c2cccc(NS(=O)(=O)c3cn(C)cn3)c2O[C@H]1CN(C)C(=O)Nc1cccc2ccccc12 -7.45%
C/C=C/c1ccc([C@@H]2[C@@H](CO)N(C(C)=O)[C@H]2CN(C(=O)COC)C(C)C)cc1 -12.2%
C[C@H]1CN([C@@H](C)CO)C(=O)Cc2cc(NS(=O)(=O)c3ccccc3)ccc2O[C@H]1CN(C)Cc1ccc(C(=O)Nc2ccccc2N)cc1 -11.8%
CCCNC(=O)N1CC(=O)N2[C@H](CO)[C@@H](c3ccc(-c4ccc(F)cc4)cc3)[C@@H]2C1 -13.1%
C[C@H]1CN([C@@H](C)CO)S(=O)(=O)c2ccc(C#Cc3ccc(F)cc3)cc2O[C@H]1CN(C)C(=O)NC1CCCCC1 -7.87%
COc1ccc(-c2ccc([C@@H]3[C@H]4CN(C(=O)Cc5ccccn5)CC(=O)N4[C@H]3CO)cc2)cc1 -14.6%
C[C@H]1CN([C@@H](C)CO)S(=O)(=O)c2ccc(-c3cccc(F)c3)cc2O[C@@H]1CN(C)C(=O)Nc1cc(F)ccc1F -33.1%
CO[C@H](CN(C)C(=O)c1ccc2c(c1)OCO2)[C@H](C)CN([C@H](C)CO)S(=O)(=O)c1ccccc1 -23.5%
CO[C@H](CN(C)Cc1nccs1)[C@@H](C)CN([C@@H](C)CO)S(=O)(=O)c1ccc(C)cc1 -8.22%
COc1ccccc1-c1ccc2n(c1=O)C[C@@H]1[C@@H](CO)[C@H](C(=O)N3CCCCC3)[C@H]2N1CC1CC1 20.6%
CO[C@@H](CN(C)Cc1ccc2c(c1)OCO2)[C@@H](C)CN(C(=O)Nc1ccc(F)cc1)[C@H](C)CO -0.984% [at 16 µM]
COc1ccccc1S(=O)(=O)N(C)C[C@@H]1Oc2cc(C#CCC3CCCC3)ccc2S(=O)(=O)N([C@H](C)CO)C[C@H]1C -8.51%
O=C(CN1CCOCC1)N1CCCCN2[C@H](C1)[C@H](c1ccc(-c3ccccc3F)cc1)[C@@H]2CO 24.7%
COc1ccc(S(=O)(=O)N2CCCCN3[C@H](CO)[C@H](c4ccc(C#CC(C)C)cc4)[C@H]3C2)cc1 -7.12%
COc1ccccc1-c1ccc2c(c1)O[C@@H](CN(C)S(=O)(=O)c1ccc(F)cc1)[C@@H](C)CN([C@@H](C)CO)S2(=O)=O -7.03%
C[C@@H]1CN([C@H](C)CO)C(=O)c2cc(NS(=O)(=O)c3ccccc3)ccc2O[C@@H](C)CCCCO[C@H]1CN(C)Cc1ccc(C(F)(F)F)cc1 7.22%
CN(C)Cc1cn(CC[C@@H]2CC[C@H](N)[C@H](CO)O2)nn1 -7.3%
C[C@H](O)C#Cc1ccc2c(c1)O[C@H](CN(C)Cc1ccc(-c3ccccc3)cc1)[C@@H](C)CN([C@H](C)CO)S2(=O)=O -21.9% [at 7.5 µM]
C[C@H]1CN([C@@H](C)CO)C(=O)c2cc(C#CC3CCCCC3)cnc2O[C@@H]1CN(C)S(=O)(=O)c1cccc(F)c1 -18.9%
COc1ccccc1NC(=O)N[C@H]1CC[C@@H](CCNS(=O)(=O)c2ccc(F)cc2)O[C@@H]1CO -3.7%
O=C(C[C@@H]1C[C@@H]2c3cc(NC(=O)NC4CCCCC4)ccc3O[C@@H]2[C@H](CO)O1)NCCc1ccccc1 29.7%
CCCN(C[C@H]1[C@H](c2ccccc2)[C@@H](CO)N1C(C)=O)C(=O)NC(C)C 6.93% [at 16 µM]
C[C@H]1CN([C@@H](C)CO)S(=O)(=O)c2ccc(C#CC3CC3)cc2O[C@H]1CN(C)Cc1ccccc1F 2.45%
COc1ccc(C#Cc2ccc([C@H]3[C@@H](CO)N4C(=O)CN(C(=O)c5cccnc5)C[C@H]34)cc2)cc1 15.7%
C[C@@H]1CN([C@H](C)CO)C(=O)c2cccc(NC(=O)CCCCCC(=O)Nc3ccccc3N)c2O[C@H]1CN(C)Cc1ccc(Oc2ccccc2)cc1 -13%
C[C@@H]1CN([C@@H](C)CO)C(=O)Cc2cc(NS(=O)(=O)c3ccc(F)cc3)ccc2O[C@@H]1CN(C)Cc1ccc(C(F)(F)F)cc1 -12.2%
COc1cccc(S(=O)(=O)N(C)C[C@@H]2Oc3cc(C4=CCCCC4)ccc3S(=O)(=O)N([C@H](C)CO)C[C@H]2C)c1 10.5%
COc1ccc(S(=O)(=O)Nc2ccc3c(c2)CC(=O)N([C@@H](C)CO)C[C@@H](C)[C@H](CN(C)Cc2ccc(C(F)(F)F)cc2)O3)cc1 8.76%
C[C@@H]1CN([C@@H](C)CO)C(=O)c2c(c3ccccc3n2C)-c2ccccc2CO[C@@H]1CN(C)Cc1cccc2c1OCCCO2 -11.8%
COc1ccccc1C#Cc1ccc([C@H]2[C@@H](CO)N3CCCCN(C(=O)C4CCCC4)C[C@@H]23)cc1 1.76%
